Results as given in PubChem BioAssay (EPA / NIEHS).
The source made the active and inactive calls. The calls were made as follows: active = hit-call score of the fitted dose curve at least 0.9, where 1 is the maximum; inactive = score below 0.9.

What was measured:
[1] = ATG_NFI_CIS: Attagene CIS-FACTORIAL HepG2 Assay for human Nuclear Factor I (NFI) (AID 2282989); details: HepG2 cis-regulatory reporter, NFI response element transcription; actives raise or lower the signal
Summary of the method: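 Reporter transcription driven by endogenous transcription factors in HepG2 cells; 24 h treatment. Quantitation by labelled RT-PCR fragments on capillary electrophoresis, gain- or loss-of-signal relative to DMSO.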

[2] = target: Myc proto-oncogene protein (Homo sapiens) (UniProt P01106); assay: ATG_Myc_CIS: Attagene CIS-FACTORIAL HepG2 Assay for human Myelocytomatosis (Myc) Proto-Oncogene Transcription Factor (AID 2282990); details: HepG2, Attagene cis-reporter transcription factor activity; actives raise or lower the signal
Myc proto-oncogene protein (Homo sapiens), sequence (P01106 whole entry, looked up): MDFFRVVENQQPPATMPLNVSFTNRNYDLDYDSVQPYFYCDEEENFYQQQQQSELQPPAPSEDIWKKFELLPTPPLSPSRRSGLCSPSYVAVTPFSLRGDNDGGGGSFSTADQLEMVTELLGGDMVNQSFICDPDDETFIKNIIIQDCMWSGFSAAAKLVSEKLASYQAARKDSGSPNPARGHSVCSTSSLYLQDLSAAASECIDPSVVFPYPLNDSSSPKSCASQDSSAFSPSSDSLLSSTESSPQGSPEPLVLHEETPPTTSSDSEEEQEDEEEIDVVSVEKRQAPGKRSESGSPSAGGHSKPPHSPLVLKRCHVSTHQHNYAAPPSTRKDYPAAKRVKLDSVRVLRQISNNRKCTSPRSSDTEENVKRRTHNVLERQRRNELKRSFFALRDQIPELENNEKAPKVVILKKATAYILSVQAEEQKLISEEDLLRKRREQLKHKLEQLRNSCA
Summary of the method: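 Transiently transfected HepG2 cells bearing cis-promoter reporter units for endogenous transcription factors; 24 h exposure. Reporter mRNA measured by RT-PCR, 6-FAM primer extension, HpaI cut and capillary electrophoresis; bidirectional fit relative to DMSO.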

[3] = ATG_NRF2_ARE_CIS: Attagene CIS-FACTORIAL HepG2 Assay for human Nuclear Factor Erythroid 2 Related Factor 2 (NFR2) response to Antioxidant Response Elements (ARE) (AID 2282992); details: HepG2 Attagene ARE/NRF2 reporter, transcription factor activity; actives raise or lower the signal;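 as to AC50: reporter mRNA level measured by RT-PCR and capillary electrophoresis fluorescence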
Summary of the method: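 Fluorescence intensity of reporter-specific cDNA fragments, separated by capillary electrophoresis, reflects mRNA induction in transfected HepG2 cells at 24 h. Activity is fitted bidirectionally, DMSO serving as baseline.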

[4] = ATG_Oct_MLP_CIS: Attagene CIS-FACTORIAL HepG2 Assay for human Octamer-Binding Transcription Factor (Oct) (AID 2282993); details: HepG2 Attagene cis-factorial Oct reporter, mRNA; actives raise or lower the signal
Summary of the method: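 Transfected HepG2 cells, 24 h treatment. Reporter mRNA quantified by RT-PCR–capillary electrophoresis; bidirectional fitting against DMSO.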

[5] = target: Cellular tumor antigen p53 (Homo sapiens) (UniProt P04637); assay: ATG_p53_CIS: Attagene CIS-FACTORIAL HepG2 Assay for human p53 Transcription Factor (AID 2282994); details: HepG2 p53 cis-element reporter, Attagene mRNA; actives raise or lower the signal
Cellular tumor antigen p53 (Homo sapiens), sequence (P04637 whole entry, looked up): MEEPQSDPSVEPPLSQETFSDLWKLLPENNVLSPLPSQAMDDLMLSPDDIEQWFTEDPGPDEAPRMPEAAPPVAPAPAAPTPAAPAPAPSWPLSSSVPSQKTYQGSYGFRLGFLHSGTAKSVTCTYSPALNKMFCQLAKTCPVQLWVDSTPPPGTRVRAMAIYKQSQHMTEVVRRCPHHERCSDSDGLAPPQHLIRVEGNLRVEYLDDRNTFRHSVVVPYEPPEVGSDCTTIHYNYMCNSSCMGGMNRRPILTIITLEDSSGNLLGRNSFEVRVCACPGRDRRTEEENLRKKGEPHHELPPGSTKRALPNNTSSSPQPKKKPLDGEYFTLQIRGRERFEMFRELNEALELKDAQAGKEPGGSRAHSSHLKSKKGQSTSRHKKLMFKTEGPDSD
Summary of the method: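 Transiently transfected HepG2 (multiple cis reporter transcription units); exposure 24 h; reporter RNA via RT-PCR, 6-FAM extension, 2 h HpaI digest at 37 C, CE detection; DMSO baseline.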

[6] = BSK_3C_TissueFactor: BioMAP Diversity Plus: 3C Assay for Tissue Factor Biomarker Activity (AID 2282997); details: BioMAP 3C HUVEC, tissue factor biomarker readout; actives raise or lower the signal
Summary of the method: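 Tissue factor on primary human umbilical vein endothelium was read by ELISA 24 h after dosing, gain or loss relative to DMSO. Cytotoxicity ran alongside via SRB (0.1%, TCA-fixed, 560 nm).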

[7] = BSK_3C_uPAR: BioMAP Diversity Plus: 3C Assay for Urokinase-type plasminogen activator receptor (uPAR) Biomarker Activity (AID 2282998); details: BioMAP 3C HUVEC, uPAR biomarker ELISA; actives raise or lower the signal
Summary of the method: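 Readout: ELISA for surface uPAR. System: human umbilical vein endothelial primary cells, 24 h after chemical exposure. Analysis: bidirectional fit, DMSO baseline.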

[8] = BSK_3C_VCAM1: BioMAP Diversity Plus: 3C Assay for Vascular cell adhesion molecule 1 (VCAM1) Biomarker Activity (AID 2282999); details: BioMAP 3C HUVEC, VCAM1 ELISA, cytokine-stimulated; actives raise or lower the signal
Summary of the method: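 HUVEC primary cells, 24 h compound exposure; VCAM-1 by ELISA; gain/loss of signal fitted bidirectionally vs DMSO baseline.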

[9] = BSK_4H_Eotaxin3: BioMAP Diversity Plus: 4H Assay for Eotaxin 3 Biomarker Activity (AID 2283000); details: primary human endothelial cells (HUVEC); actives raise or lower the signal;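 also: CCL26 protein level quantified by ELISA in parallel with SRB cytotoxicity check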
Summary of the method: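 Human umbilical vein endothelial cells (BSK_4H system) dosed with test chemical; Eotaxin-3 (CCL26) measured by ELISA 24 h after dosing. Bidirectional curve fitting relative to DMSO negative control as baseline.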

Measured: AC50

CC(C)[C@H]1CC[C@@H](C)CC1=O
inactive: [1] | [2] | [3] | [4] | [5]

O=C(O)c1cccc(C(F)(F)F)c1
inactive: [1] | [2] | [3] | [4] | [5]

CC(C#N)(CCC(=O)O)N=NC(C)(C#N)CCC(=O)O (centres undefined)
inactive: [1] | [2] | [3] | [4] | [5]

COc1ccc(NC(=O)CC(C)=O)cc1
inactive: [1] | [2] | [3] | [4] | [5]

O=C1C(c2[nH]c3ccc(S(=O)(=O)O)cc3c2O)=Nc2ccc(S(=O)(=O)O)cc21
inactive: [1] | [2] | [3] | [4] | [5]

CC(=O)Nc1ccc(CC(=O)O)cc1
inactive: [1] | [2] | [3] | [4] | [5]

Cc1ncc([N+](=O)[O-])n1C
inactive: [1] | [2] | [3] | [4] | [5]

CCOc1ccccc1OCC
inactive: [1] | [2] | [3] | [4] | [5]

CCN(CC)c1ccc2c(-c3ccccc3C(=O)O)c3ccc(=[N+](CC)CC)cc-3oc2c1
active: [3] 36.7 µM
inactive: [1] | [2] | [4] | [5]

CC(C)[C@@H]1CC[C@@H](C)CC1=O
inactive: [1] | [2] | [3] | [4] | [5]

COC(=O)OC
inactive: [1] | [2] | [3] | [4] | [5]

CC(C)C[C@H]1C(=O)N2CCC[C@H]2[C@]2(O)O[C@](NC(=O)[C@@H]3C=C4c5cccc6[nH]c(Br)c(c56)C[C@H]4N(C)C3)(C(C)C)C(=O)N12
inactive: [2] | [4]
active: [1] 3.81 µM | [3] 3.7 µM

Cc1ccccc1C=O
inactive: [1] | [2] | [3] | [4] | [5]

CC1(C)[C@H]2CC[C@]1(C)[C@H](O)C2
inactive: [1] | [2] | [3] | [4] | [5]

CCCCCC(=O)OCCc1ccccc1
inactive: [1] | [2] | [3] | [4] | [5]

CCC(=O)/C=C/C1C(C)=CCCC1(C)C (centres undefined)
active: [3] 40.4 µM
inactive: [1] | [2] | [4] | [5]

CC(=O)C(=O)O
inactive: [1] | [2] | [3] | [4] | [5]

NCCCN1CCOCC1
inactive: [1] | [2] | [3] | [4]

COc1ccnc(CS(=O)c2nc3cc(OC(F)F)ccc3[nH]2)c1OC (centres undefined)
inactive: [1] | [2] | [4]
active: [3] 59.4 µM

C=C(C)C1CCC(C)CC1O (centres undefined)
inactive: [1] | [2] | [3] | [4] | [5]

CO[Si](C)(OC)c1ccccc1
inactive: [1] | [2] | [4] | [5]
active: [3] 16.2 µM

CCCCCNCCCCC
inactive: [1] | [2] | [3] | [4] | [5]

NCCOCCO
inactive: [1] | [2] | [3] | [4] | [5]

CC1(C)[C@@H]2CC[C@@]1(C)[C@H](O)C2
inactive: [1] | [2] | [3] | [5]

CCCCCC(CO)CCC (centres undefined)
inactive: [1] | [2] | [3] | [5]

CCCCCCCCCC=O
inactive: all assays above

O=C=NC1CCC(CC2CCC(N=C=O)CC2)CC1 (centres undefined)
active: [2] 100 µM | [4] 61.8 µM | [6] 3.97 µM
inactive: all other assays above

CC(=O)[C@H]1CC[C@H]2[C@@H]3CC=C4C[C@@H](O)CC[C@]4(C)[C@H]3CC[C@]12C
active: [3] 16.5 µM
inactive: all other assays above

O=C(O)CCSCCC(=O)O
inactive: [1] | [2] | [3] | [5]

O=Cc1ccc(F)cc1
inactive: [1] | [2] | [3] | [5]

CCCCCCCCCCCCSC
inactive: [1] | [2] | [3] | [5]

CCC/C=C/C=O
inactive: [1] | [2] | [4]

O=C[C@@H](O)[C@H](O)[C@H](O)CO
inactive: [1] | [2] | [4] | [5]

C=CCOC(=O)CCC1CCCCC1
inactive: all assays above

OC[C@H]1O[C@H](O[C@]2(CCl)O[C@H](CCl)[C@@H](O)[C@@H]2O)[C@H](O)[C@@H](O)[C@H]1Cl
inactive: all assays above
